Data: PubChem BioAssay (NCATS)
Several values for one entry are separate records, joined by “and”; a condition that tells them apart may be missing. Identical values can stand only once. Results filed as inconclusive are left out. More than one record can exist for a structure, and the calls need not agree. Activity calls are given as the source filed them. Unless noted, the call rests on the fitted dose curve; in most records, active means well fitted curve in the direction sought with a large enough effect; inconclusive means small, poorly fitted or top-dose-only effect, or another doubt; inactive means no such curve, though single readings can be large; an effect the other way counts as inactive or inconclusive.

Tests used:
WaGa = assay: qHTS assay to identify novel small-molecules to repurpose for Merkel cell carcinoma treatment (AID 1296009); conditions: MCC and control cell lines, CellTiter-Glo viability, 72 h; series mostly up to 46 µM; further: on the % scale 0 is the no-effect control and ±100 the full control effect; nearly all actives have a fitted effect of over 60% in size
Method in brief: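 Cell viability, measured as CellTiter-Glo luminescence, was normalized between DMSO and no-cell wells. The cells had been exposed to 8- or 11-point compound dilutions for 72 hr at 37 degree celsius.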

C33A = assay: Primary qHTS to identify gynecologic anti-cancer compounds using libraries of approved drugs and bioactive compounds (AID 1345084); conditions: Gynecologic cancer cell panel viability, ATPlite luminescence, 48 h; series mostly up to 57.5 µM; further: nearly all actives have a fitted effect of over 55% in size; further: potency means the concentration at half of the fitted maximal effect
Method in brief: (§1)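 Cells, 1,000 per well, plated 16 h, then exposed 48 h at 37 C to compounds. Viability by ATPlite luminescence after 15 min at room temperature.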

CASKI = assay: as above; conditions: Gynecologic cancer cell panel viability, ATPlite luminescence, 48 h; series mostly up to 57.5 µM
Method in brief: as §1

Es-2 = assay: as above; conditions: Gynecologic cancer cell panel viability, ATPlite luminescence, 48 h; series mostly up to 57.5 µM
Method in brief: as §1

HeLa = assay: as above; conditions: Gynecologic cancer cell panel viability, ATPlite luminescence, 48 h; series mostly up to 57.5 µM
Method in brief: as §1

Hek293T = assay: as above; conditions: Gynecologic cancer cell panel viability, ATPlite luminescence, 48 h, control line for the selectivity index; series mostly up to 57.5 µM
Method in brief: as §1

JEG-3 = assay: as above; conditions: Gynecologic cancer cell panel viability, ATPlite luminescence, 48 h; series mostly up to 57.5 µM
Method in brief: as §1

OV90 = assay: as above; conditions: Gynecologic cancer cell panel viability, ATPlite luminescence, 48 h; series mostly up to 57.5 µM
Method in brief: as §1

PA-1 = assay: as above; conditions: Gynecologic cancer cell panel viability, ATPlite luminescence, 48 h; series mostly up to 57.5 µM
Method in brief: as §1

SKOV3 = assay: as above; conditions: Gynecologic cancer cell panel viability, ATPlite luminescence, 48 h; series mostly up to 57.5 µM
Method in brief: as §1

Tov-21-G = assay: as above; conditions: Gynecologic cancer cell panel viability, ATPlite luminescence, 48 h; series mostly up to 57.5 µM
Method in brief: as §1

Tov112D = assay: as above; conditions: Gynecologic cancer cell panel viability, ATPlite luminescence, 48 h; series mostly up to 57.5 µM
Method in brief: as §1

astro = assay: Drug repurposing screens with cells derived from glioblastoma tumor samples (AID 1345199); conditions: viability, ATP luminescence, 48 h; series mostly up to 45.9 µM; further: nearly all actives have a fitted effect of over 40% in size; further: potency means the concentration at half of the fitted maximal effect; on activity, negative = cell killing: on the % scale 0 is the no-effect control and ±100 the full control effect
Method in brief: (§2)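 Primary testing used CD133+ neurospheres from four GBM patients, seven concentrations, 48 h exposure and ATP-based viability; confirmation added three slower-growing patient lines.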

[1] = as above; conditions: GBM patient neurospheres viability, ATP luminescence, 48 h
Method in brief: as §2

[2] = molecular target: Nuclear receptor subfamily 1 group I member 2 (Rattus norvegicus) (UniProt Q9R1A7); assay: qHTS assay for small molecule activators of the rat pregnane X receptor (rPXR) signaling pathway (AID 651751; call rule not given here; further: 0% is about no effect); conditions: rPXR reporter cells, luciferase (One-Glo), 24 h
Nuclear receptor subfamily 1 group I member 2 (Rattus norvegicus), sequence (Q9R1A7 whole entry, looked up): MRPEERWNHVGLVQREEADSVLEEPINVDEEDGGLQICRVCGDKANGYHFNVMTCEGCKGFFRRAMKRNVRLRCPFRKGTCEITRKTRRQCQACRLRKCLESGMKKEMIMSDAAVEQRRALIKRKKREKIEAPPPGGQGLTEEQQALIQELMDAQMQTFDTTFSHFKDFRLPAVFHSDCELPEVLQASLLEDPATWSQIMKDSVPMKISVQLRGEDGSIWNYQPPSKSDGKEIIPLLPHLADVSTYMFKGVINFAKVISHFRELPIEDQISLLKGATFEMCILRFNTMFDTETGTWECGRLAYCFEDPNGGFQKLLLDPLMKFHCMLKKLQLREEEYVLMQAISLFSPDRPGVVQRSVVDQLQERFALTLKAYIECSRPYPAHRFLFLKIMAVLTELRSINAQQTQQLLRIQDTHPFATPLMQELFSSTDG

CAOV3 = assay: Primary qHTS to identify gynecologic anti-cancer compounds using libraries of approved drugs and bioactive compounds (AID 1345084); conditions: Gynecologic cancer cell panel viability, ATPlite luminescence, 48 h; series mostly up to 57.5 µM; further: nearly all actives have a fitted effect of over 55% in size; further: potency means the concentration at half of the fitted maximal effect
Method in brief: as §1

[3] = qHTS assay for small molecule activators of the human pregnane X receptor (PXR) signaling pathway (AID 720659; call rule not given here; further: 0% is about no effect)
[4] = at 46.1 µM (top of the series), tumour line C
[5] = at 45.9 µM (top of the series), tumour line B
[6] = at 45.9 µM (top of the series), tumour line D

CCN(CC)C(=O)Nc1ccc(OCC(O)CNC(C)(C)C)c(C(C)=O)c1 (centres undefined)
inactive: Potency (WaGa) | Potency (C33A) | Potency (CASKI) | Potency (Es-2) | Potency (HeLa) | Potency (Hek293T) | Potency (JEG-3) | Potency (OV90) | Potency (PA-1) | Potency (SKOV3) | Potency (Tov-21-G) | Potency (Tov112D) | Potency (astro)

CC(CN1c2ccccc2Sc2ccccc21)N(C)C (centres undefined)
inactive: Potency (C33A) | Potency (CASKI) | Potency (Es-2) | Potency (HeLa) | Potency (Hek293T) | Potency (JEG-3) | Potency (PA-1) | Potency (SKOV3) | Potency (Tov-21-G) | Potency (Tov112D) | activity, negative = cell killing [1, 4] -1.52% | max response [2] 3.22%
active: Potency ([1]; tumour line A) 14.1 µM | Potency ([1]; tumour line B) 20 µM | Potency ([1]; tumour line D) 22.4 µM | Potency (astro) 20 µM

COCCOC(=O)C1=C(C)NC(C)=C(C(=O)OC/C=C/c2ccccc2)C1c1cccc([N+](=O)[O-])c1 (centres undefined)
inactive: Potency (Es-2) | Potency (HeLa) | Potency (JEG-3) | Potency (OV90) | Potency (Tov-21-G) | Potency (Tov112D) | activity, negative = cell killing [1, 5] 2.48%
active: Potency ([1]; tumour line A) 3.55 µM | Potency ([1]; tumour line C) 18.4 µM | Potency ([1]; tumour line D) 12.6 µM

Nc1ncnc2c1ncn2[C@@H]1O[C@H](CO)[C@@H](O)[C@H]1O
inactive: Potency (C33A) | Potency (CAOV3) | Potency (CASKI) | Potency (Es-2) | Potency (HeLa) | Potency (Hek293T) | Potency (JEG-3) | Potency (OV90) | Potency (PA-1) | Potency (SKOV3) | Potency (Tov-21-G) | Potency (Tov112D) | activity, negative = cell killing [1, 5] 4.34% | activity, negative = cell killing [1, 6] 12.4% | activity, negative = cell killing ([1]; at 46 µM (top of the series), tumour line A) -12.9% | activity, negative = cell killing [1, 4] -3.63% | Potency (astro)

CC(=O)OCC(=O)[C@@]1(O)CC[C@H]2[C@@H]3CCC4=CC(=O)CC[C@]4(C)[C@H]3C(=O)C[C@@]21C
active: Potency ([1]; tumour line A) 25.1 µM
inactive: Potency (C33A) | Potency (CAOV3) | Potency (CASKI) | Potency (Es-2) | Potency (HeLa) | Potency (Hek293T) | Potency (JEG-3) | Potency (OV90) | Potency (PA-1) | Potency (SKOV3) | Potency (Tov-21-G) | Potency (Tov112D) | activity, negative = cell killing [1, 5] -22% | Potency (astro)

NC(CSCC(=O)O)C(=O)O (centres undefined)
inactive: Potency (WaGa) | Potency (C33A) | Potency (CASKI) | Potency (Es-2) | Potency (HeLa) | Potency (Hek293T) | Potency (JEG-3) | Potency (OV90) | Potency (PA-1) | Potency (SKOV3) | Potency (Tov-21-G) | Potency (Tov112D) | Potency (astro)

CSc1ccc2c(c1)C(N1CCN(C)CC1)Cc1ccccc1S2 (centres undefined)
active: Potency (astro) 20 µM
inactive: Potency (C33A) | Potency (CASKI) | Potency (Es-2) | Potency (HeLa) | Potency (Hek293T) | Potency (JEG-3) | Potency (PA-1) | Potency (Tov-21-G) | Potency (Tov112D)

C[C@H](N)[C@H](O)c1cccc(O)c1
inactive: Potency (WaGa) | Potency (C33A) | Potency (CASKI) | Potency (Es-2) | Potency (HeLa) | Potency (Hek293T) | Potency (JEG-3) | Potency (OV90) | Potency (PA-1) | Potency (SKOV3) | Potency (Tov-21-G) | Potency (Tov112D) | Potency (astro)

[Cl][In]([Cl])[Cl]
inactive: Potency (WaGa) | Potency (C33A) | Potency (CASKI) | Potency (Es-2) | Potency (HeLa) | Potency (JEG-3) | Potency (OV90) | Potency (PA-1) | Potency (SKOV3) | Potency (Tov-21-G) | Potency (Tov112D) | Potency (astro) | max response [2] -5.11% | outcome [3]

Cc1cc(N)c2ccccc2[n+]1CCCCCCCCCC[n+]1c(C)cc(N)c2ccccc21
active: Potency (PA-1) 22.4 µM
inactive: Potency (C33A) | Potency (Es-2) | Potency (HeLa) | Potency (JEG-3) | Potency (Tov112D)

OCCN1CCN(CCCN2c3ccccc3Sc3ccc(Cl)cc32)CC1
active: Potency (C33A) 20 µM | Potency (CAOV3) 25.1 µM | Potency (CASKI) 25.1 µM | Potency (OV90) 15.8 µM | Potency (SKOV3) 28.2 µM | Potency (Tov112D) 25.1 µM | Potency ([1]; tumour line A) 3.16 µM | Potency ([1]; tumour line B) 8.91 µM | Potency ([1]; tumour line D) 10 µM
inactive: Potency (HeLa) | activity, negative = cell killing ([1]; at 20 µM (top of the series), tumour line C) -18%

CC/C=C(\C(=O)N[C@@H]1C(=O)N2C(C(=O)OCOC(=O)C(C)(C)C)=C(COC(N)=O)CS[C@H]12)c1csc(N)n1
inactive: Potency (C33A) | Potency (CASKI) | Potency (Es-2) | Potency (HeLa) | Potency (Hek293T) | Potency (JEG-3) | Potency (OV90) | Potency (PA-1) | Potency (SKOV3) | Potency (Tov-21-G) | Potency (Tov112D) | activity, negative = cell killing [1, 5] -9.61% and -1.73% | activity, negative = cell killing [1, 6] -14.3% and 0.361% | activity, negative = cell killing [1, 4] -12.1% and -5.64% | Potency (astro)
active: Potency ([1]; tumour line A) 17.8 µM
